The values below come from PubChem BioAssay (Tox21).

Results filed as inconclusive are left out. Where a call stands in place of a potency, no number is given. Calls of active or inactive are those of the source. The call rests on the fitted dose curve; in most records, active means well fitted inhibition curve with a large enough effect in the signal ratio in the repeat runs (not every such curve was filed as active); inconclusive means weak or mixed curves, or effect the other way; inactive means no such curve, though single readings can be large or run the other way; the % refers to the signal ratio.
Potency means the concentration at half of the fitted maximal effect.

Chain of Bile acid receptor (Homo sapiens) (Q96RI1 whole entry, looked up): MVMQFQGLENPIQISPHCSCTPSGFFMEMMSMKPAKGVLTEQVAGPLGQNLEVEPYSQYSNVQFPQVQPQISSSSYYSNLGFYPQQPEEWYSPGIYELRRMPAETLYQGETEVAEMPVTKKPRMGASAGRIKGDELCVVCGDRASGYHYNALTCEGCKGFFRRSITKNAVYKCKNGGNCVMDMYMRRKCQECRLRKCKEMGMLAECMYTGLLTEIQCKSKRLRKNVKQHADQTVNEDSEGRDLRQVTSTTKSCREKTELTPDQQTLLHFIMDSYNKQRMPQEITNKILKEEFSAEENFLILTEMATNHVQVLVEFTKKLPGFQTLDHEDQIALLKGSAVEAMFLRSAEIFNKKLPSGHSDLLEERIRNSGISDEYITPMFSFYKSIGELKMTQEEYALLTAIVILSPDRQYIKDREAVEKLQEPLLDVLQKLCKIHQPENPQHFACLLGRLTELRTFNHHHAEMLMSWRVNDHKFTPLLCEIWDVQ

The assay has as its target Bile acid receptor (Homo sapiens) (UniProt Q96RI1). The experiment in a line: qHTS assay to identify small molecule antagonists of the farnesoid-X-receptor (FXR) signaling pathway (AID 743217). As to conditions: HEK293T FXR-UAS-bla, beta-lactamase ratio, CDCA-stimulated, 16 h; series mostly up to 62.6 µM. In short, it runs like this: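 Screen of the Tox21 10K library in quantitative HTS format using FXR-UAS-bla HEK 293T reporter cells. Agonist chenodeoxycholic acid, 50 uM final, added with compounds; 16 h incubation at 37 °C; beta-lactamase FRET fluorescence measured.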
`CC(=O)Oc1ccc2c(c1)CC[C@@H]1[C@@H]2CC[C@]2(C)[C@@H](O)CC[C@@H]12`: the Potency is 29.8 µM (active).
As to `CC(N)CN` (stereo not given), the Potency entry was “inactive”.
`Cc1cc(OI)c(C(C)C)cc1-c1cc(C(C)C)c(OI)cc1C`: the Potency entry is “inactive”.
Next, `C=CCNc1nc(NCC=C)nc(N2CCN(C(c3ccc(F)cc3)c3ccc(F)cc3)CC2)n1`: “inactive”.
For `CC(C)CCCC(=O)O`, the Potency entry is “inactive”.
On to `COCCOC`, for which the Potency entry was “inactive”.
Regarding `O=C(CS)OCCOC(=O)CS`, the Potency entry is “inactive”.
Turning to `CCCc1c(OCCCOc2ccc(OCC(=O)O)cc2)ccc(C(C)=O)c1O`, the Potency result is “inactive”.
As for `CCCCCCCCCCCC[N+](C)(C)CC(=O)[O-]`, the Potency result is “inactive”.
Take `Cc1occc1C(=O)Nc1ccc(C(=O)N2CCC(F)(F)/C(=C\C(=O)N3CCC(N4CCCCC4)CC3)c3ccccc32)cc1`: the Potency result was “inactive”.
For `CO/N=C1\CN(c2nc3c(cc2F)c(=O)c(C(=O)O)cn3C2CC2)CC1CN` (stereo not given) the value was “inactive”; for `O=C(Nc1ccc([N+](=O)[O-])cc1)Nc1ccc([N+](=O)[O-])cc1`, “inactive”.
Regarding `CC(C)(CCl)c1ccccc1`, the Potency result was “inactive”.
For `O=C(c1ccc(O)cc1)c1ccc(Cl)cc1` the value was “inactive”; for `CC(C)(O)c1ccccc1CC[C@@H](SCC1(CC(=O)O)CC1)c1cccc(/C=C/c2ccc3ccc(Cl)cc3n2)c1`, “inactive”; for `CC#N`, “inactive”.
For the molecule `CCCCCCCCCCOS(=O)(=O)O`, the Potency result is “inactive”.
Consider `NC(=O)N(O)[C@@H]1COc2cc(OCc3ccccc3)ccc21`, for which the Potency result is “inactive”.
As for `C[Si](NC1CCCCC1)(NC1CCCCC1)NC1CCCCC1`, the Potency result is “inactive”.
For `CCCCCCOC(=O)C(C)C`, the Potency entry is “inactive”.
